Counter-ions that a name gives are not always drawn.
Key:
Details in all cases: incubation time: 27 h, anaerobic, 37 °C;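 for the amine columns active = adjusted P below 0.05 in both replicates with a change the same way and a mean fold change under 0.8 or over 1.25; inactive = the rest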
[1] = test system: Clostridium sporogenes DSM 1664; assay: growth (OD595) fold change vs plate DMSO controls (fold change (ratio)); higher = more growth
Method in brief: (§1)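 The reported measure is growth: the fold change against the median of DMSO controls on the plate. Absorbance at 595 nm from anaerobic 96-well mGAM cultures grown for 27 h at 37 °C was blank-subtracted, corrected for background with 20 µM compound solutions in water, and converted to OD with a calibration factor of 5. Fold changes above 1.5 appear as NA, and values are the mean of 2 biological replicates.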

Escherichia coli IAI1 [2] = assay: as above
Method in brief: as §1

[3] = test system: Klebsiella aerogenes DSM 30053; assay: as above
Method in brief: as §1

[4] = test system: Ruminococcus gnavus DSM 108212; assay: as above
Method in brief: as §1

[5] = test system: Klebsiella aerogenes DSM 30053; assay: fold change of Histamine concentration vs plate DMSO controls (fold change (ratio)); higher = more amine produced, active = hit call of the paper (significant change in both replicates, either direction)
Method in brief: (§2)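 Extracts of whole anaerobic mGAM cultures were analysed for amines by LC–triple-quadrupole MS with dynamic MRM and external calibration curves, with drift corrected within batch. Four gut strains were grown at 37 °C for 27 h in 80 µL wells with compounds at 20 µM final, sweeteners at 50 µM final. Each value expresses fold change over plate DMSO controls. The average of 2 biological replicates is shown.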

[6] = test system: Clostridium sporogenes DSM 1664; assay: fold change of Tryptamine concentration vs plate DMSO controls (fold change (ratio)); higher = more amine produced, active = hit call of the paper (significant change in both replicates, either direction)
Method in brief: as §2

[7] = test system: Ruminococcus gnavus DSM 108212; assay: as above
Method in brief: as §2

Escherichia coli IAI1 [8] = assay: fold change of Putrescine concentration vs plate DMSO controls (fold change (ratio)); higher = more amine produced, active = hit call of the paper (significant change in both replicates, either direction)
Method in brief: as §2

[9] = test system: Klebsiella aerogenes DSM 30053; assay: as above
Method in brief: as §2

Escherichia coli IAI1 [10] = assay: fold change of Cadaverine concentration vs plate DMSO controls (fold change (ratio)); higher = more amine produced, active = hit call of the paper (significant change in both replicates, either direction)
Method in brief: as §2

[11] = test system: Klebsiella aerogenes DSM 30053; assay: as above
Method in brief: as §2

[12] = test system: Ruminococcus gnavus DSM 108212; assay: fold change of 2-Phenylethylamine concentration vs plate DMSO controls (fold change (ratio)); higher = more amine produced, active = hit call of the paper (significant change in both replicates, either direction)
Method in brief: as §2

Work on CNCCc1ccccn1 [Betahistine mesylate] (20 µM) yielded a growth [1] of 1.26, a growth (Escherichia coli IAI1 [2]) of 1 and a growth [3] of 1.02. The growth [4] was 1.25, the “fold change of Histamine concentration” value [5] was 0.991 (inactive) and the “fold change of Tryptamine concentration” value [6] was 0.994 (inactive). The “fold change of Tryptamine concentration” value [7] was 1.02 (inactive), the “fold change of Putrescine concentration” value (Escherichia coli IAI1 [8]) was 1.03 (inactive) and the “fold change of Putrescine concentration” value [9] was 0.995 (inactive). For the same compound, the “fold change of Cadaverine concentration” value (Escherichia coli IAI1 [10]) was 0.967 (inactive), the “fold change of Cadaverine concentration” value [11] was 0.993 (inactive) and the “fold change of 2-Phenylethylamine concentration” value [12] was 1.01 (inactive).
Cc1cnc(C(=O)O)c[n+]1[O-] [Acipimox] (20 µM) gave a growth [1] of 1.05, a growth (Escherichia coli IAI1 [2]) of 0.996 and a growth [3] of 1.27. The growth [4] was 0.959, the “fold change of Histamine concentration” value [5] was 0.874 (inactive) and the “fold change of Tryptamine concentration” value [6] was 0.952 (inactive). The “fold change of Tryptamine concentration” value [7] was 1 (inactive), the “fold change of Putrescine concentration” value (Escherichia coli IAI1 [8]) was 1.01 (inactive) and the “fold change of Putrescine concentration” value [9] was 0.998 (inactive). For the same compound, the “fold change of Cadaverine concentration” value (Escherichia coli IAI1 [10]) was 1.03 (inactive), the “fold change of Cadaverine concentration” value [11] was 1.03 (inactive) and the “fold change of 2-Phenylethylamine concentration” value [12] was 1.03 (inactive).
In the case of Clc1ccc(C(Cn2ccnc2)OCc2c(Cl)cccc2Cl)c(Cl)c1 (centres undefined) [Isoconazole] (20 µM), the growth [1] was 0.999, the growth (Escherichia coli IAI1 [2]) was 0.858 and the growth [3] was 0.862. For the same compound, the growth [4] was 0.0371, the “fold change of Histamine concentration” value [5] was 1 (inactive) and the “fold change of Tryptamine concentration” value [6] was 0.846 (inactive). For the same compound, the “fold change of Tryptamine concentration” value [7] was 0.265 (active), the “fold change of Putrescine concentration” value (Escherichia coli IAI1 [8]) was 1.01 (inactive) and the “fold change of Putrescine concentration” value [9] was 1.01 (inactive). The “fold change of Cadaverine concentration” value (Escherichia coli IAI1 [10]) was 0.966 (inactive), the “fold change of Cadaverine concentration” value [11] was 1 (inactive) and the “fold change of 2-Phenylethylamine concentration” value [12] was 0.289 (active).
CN(C)CC/C=C1/c2ccccc2COc2ccc(CC(=O)O)cc21 [Olopatadine hydrochloride] (20 µM) gave a growth [1] of 1.01, a growth (Escherichia coli IAI1 [2]) of 0.978 and a growth [3] of 1.01. For the same compound, the growth [4] was 0.955, the “fold change of Histamine concentration” value [5] was 1 (inactive) and the “fold change of Tryptamine concentration” value [6] was 0.968 (inactive). The “fold change of Tryptamine concentration” value [7] was 1.03 (inactive), the “fold change of Putrescine concentration” value (Escherichia coli IAI1 [8]) was 1.01 (inactive) and the “fold change of Putrescine concentration” value [9] was 1 (inactive). The “fold change of Cadaverine concentration” value (Escherichia coli IAI1 [10]) was 0.995 (inactive), the “fold change of Cadaverine concentration” value [11] was 1 (inactive) and the “fold change of 2-Phenylethylamine concentration” value [12] was 1.04 (inactive).
For OC[C@@H](O)[C@@H](O)[C@H](O)[C@H](O)CO [Mannitol] (50 µM), the growth [1] was 1.02, the growth (Escherichia coli IAI1 [2]) was 0.924 and the growth [3] was 0.982. The growth [4] was 0.983, the “fold change of Histamine concentration” value [5] was 1.04 (inactive) and the “fold change of Tryptamine concentration” value [6] was 1.01 (inactive). For the same compound, the “fold change of Tryptamine concentration” value [7] was 0.975 (inactive), the “fold change of Putrescine concentration” value (Escherichia coli IAI1 [8]) was 0.919 (inactive) and the “fold change of Putrescine concentration” value [9] was 0.996 (inactive). The “fold change of Cadaverine concentration” value (Escherichia coli IAI1 [10]) was 1.11 (inactive), the “fold change of Cadaverine concentration” value [11] was 0.992 (inactive) and the “fold change of 2-Phenylethylamine concentration” value [12] was 0.976 (inactive).
Compound CC(=O)N1CCN(c2ccc(OCC3COC(Cn4ccnc4)(c4ccc(Cl)cc4Cl)O3)cc2)CC1 (centres undefined) [Ketoconazole] (20 µM) has a growth [1] of 1.17, a growth (Escherichia coli IAI1 [2]) of 0.988 and a growth [3] of 1. The growth [4] was 0.945, the “fold change of Histamine concentration” value [5] was 0.927 (inactive) and the “fold change of Tryptamine concentration” value [6] was 1.03 (inactive). For the same compound, the “fold change of Tryptamine concentration” value [7] was 0.984 (inactive), the “fold change of Putrescine concentration” value (Escherichia coli IAI1 [8]) was 1.04 (inactive) and the “fold change of Putrescine concentration” value [9] was 0.979 (inactive). The “fold change of Cadaverine concentration” value (Escherichia coli IAI1 [10]) was 1.02 (inactive), the “fold change of Cadaverine concentration” value [11] was 0.994 (inactive) and the “fold change of 2-Phenylethylamine concentration” value [12] was 0.937 (inactive).
Compound CN(C)CCOC(c1ccccc1)c1ccccc1.Cn1c(=O)c2[nH]c(Cl)nc2n(C)c1=O [Dimenhydrinate] (20 µM) has a growth [1] of 0.99, a growth (Escherichia coli IAI1 [2]) of 0.985 and a growth [3] of 0.954. For the same compound, the growth [4] was 1.06, the “fold change of Histamine concentration” value [5] was 1.05 (inactive) and the “fold change of Tryptamine concentration” value [6] was 1.02 (inactive). For the same compound, the “fold change of Tryptamine concentration” value [7] was 1.02 (inactive), the “fold change of Putrescine concentration” value (Escherichia coli IAI1 [8]) was 0.995 (inactive) and the “fold change of Putrescine concentration” value [9] was 1.01 (inactive). The “fold change of Cadaverine concentration” value (Escherichia coli IAI1 [10]) was 0.985 (inactive), the “fold change of Cadaverine concentration” value [11] was 0.985 (inactive) and the “fold change of 2-Phenylethylamine concentration” value [12] was 1.03 (inactive).
For CC(=O)c1ccc2c(c1)N(CCCN(C)C)c1ccccc1S2 [Acetopromazine maleate salt] (20 µM), the growth [1] was 0.96, the growth (Escherichia coli IAI1 [2]) was 1 and the growth [3] was 0.976. For the same compound, the growth [4] was 0.878, the “fold change of Histamine concentration” value [5] was 1.03 (inactive) and the “fold change of Tryptamine concentration” value [6] was 1.01 (inactive). For the same compound, the “fold change of Tryptamine concentration” value [7] was 1.01 (inactive), the “fold change of Putrescine concentration” value (Escherichia coli IAI1 [8]) was 1 (inactive) and the “fold change of Putrescine concentration” value [9] was 1.01 (inactive). For the same compound, the “fold change of Cadaverine concentration” value (Escherichia coli IAI1 [10]) was 1.03 (inactive), the “fold change of Cadaverine concentration” value [11] was 0.983 (inactive) and the “fold change of 2-Phenylethylamine concentration” value [12] was 1.03 (inactive).
For Oc1c(Cl)cc(Cl)c(Cl)c1Cc1c(O)c(Cl)cc(Cl)c1Cl (20 µM), the growth [1] was 0, the growth (Escherichia coli IAI1 [2]) was 0.939 and the growth [3] was 1.02. For the same compound, the growth [4] was 0, the “fold change of Histamine concentration” value [5] was 1.06 (inactive) and the “fold change of Tryptamine concentration” value [6] was 0.00872 (active). The “fold change of Tryptamine concentration” value [7] was 0.0717 (active), the “fold change of Putrescine concentration” value (Escherichia coli IAI1 [8]) was 1.06 (inactive) and the “fold change of Putrescine concentration” value [9] was 1.01 (inactive). For the same compound, the “fold change of Cadaverine concentration” value (Escherichia coli IAI1 [10]) was 1.37 (active), the “fold change of Cadaverine concentration” value [11] was 1.02 (inactive) and the “fold change of 2-Phenylethylamine concentration” value [12] was 0.0513 (active).
With COc1c(-c2ccc3cc(NS(C)(=O)=O)ccc3c2)cc(-n2ccc(=O)[nH]c2=O)cc1C(C)(C)C [Dasabuvir] (20 µM) the growth [1] was 1.04, the growth (Escherichia coli IAI1 [2]) was 0.964 and the growth [3] was 1.01. For the same compound, the growth [4] was 0.849, the “fold change of Histamine concentration” value [5] was 0.969 (inactive) and the “fold change of Tryptamine concentration” value [6] was 0.847 (inactive). The “fold change of Tryptamine concentration” value [7] was 0.747 (active), the “fold change of Putrescine concentration” value (Escherichia coli IAI1 [8]) was 1.01 (inactive) and the “fold change of Putrescine concentration” value [9] was 0.999 (inactive). The “fold change of Cadaverine concentration” value (Escherichia coli IAI1 [10]) was 0.989 (inactive), the “fold change of Cadaverine concentration” value [11] was 0.99 (inactive) and the “fold change of 2-Phenylethylamine concentration” value [12] was 0.754 (inactive).
Work on CN1[C@@H]2CC[C@H]1C[C@@H](OC(=O)c1c[nH]c3ccccc13)C2 [Tropisetron hydrochloride] (20 µM) yielded a growth [1] of 1.14, a growth (Escherichia coli IAI1 [2]) of 1 and a growth [3] of 1.14. The growth [4] was 1.08, the “fold change of Histamine concentration” value [5] was 0.94 (inactive) and the “fold change of Tryptamine concentration” value [6] was 1.01 (inactive). For the same compound, the “fold change of Tryptamine concentration” value [7] was 1.02 (inactive), the “fold change of Putrescine concentration” value (Escherichia coli IAI1 [8]) was 0.982 (inactive) and the “fold change of Putrescine concentration” value [9] was 0.952 (inactive). The “fold change of Cadaverine concentration” value (Escherichia coli IAI1 [10]) was 0.994 (inactive), the “fold change of Cadaverine concentration” value [11] was 1.01 (inactive) and the “fold change of 2-Phenylethylamine concentration” value [12] was 0.957 (inactive).
Work on NC[C@@H]1O[C@@H](O[C@H]2[C@H](O)[C@@H](O[C@H]3O[C@H](CO)[C@@H](O)[C@H](N)[C@H]3O)[C@H](N)C[C@@H]2N)[C@@H](O)[C@H](O)[C@H]1O [Kanamycin A sulfate] (20 µM) yielded a growth [1] of 1.05, a growth (Escherichia coli IAI1 [2]) of 1.02 and a growth [3] of 1.02. For the same compound, the growth [4] was 1.09, the “fold change of Histamine concentration” value [5] was 0.907 (inactive) and the “fold change of Tryptamine concentration” value [6] was 1.06 (inactive). The “fold change of Tryptamine concentration” value [7] was 1.01 (inactive), the “fold change of Putrescine concentration” value (Escherichia coli IAI1 [8]) was 1.02 (inactive) and the “fold change of Putrescine concentration” value [9] was 0.977 (inactive). The “fold change of Cadaverine concentration” value (Escherichia coli IAI1 [10]) was 0.97 (inactive), the “fold change of Cadaverine concentration” value [11] was 1.02 (inactive) and the “fold change of 2-Phenylethylamine concentration” value [12] was 1.03 (inactive).
